According to PubChem BioAssay AID651789 (National Center for Advancing Translational Sciences (NCATS), 2012):
Inconclusive results are not listed. Activity calls are given as the source filed them. Calls come from the whole dose curve; as a rule, active = well fitted inhibition curve with a large enough effect; inconclusive = small, poorly fitted or top-dose-only effect; inactive = no such curve, though single readings can be large or run the other way.

Assay: Acumen qHTS Assay for Inhibitors of the mTORC1 Signaling Pathway in WT MEF Cells: Hit Validation; note: nearly all actives have a fitted effect of over 60% in size
Conditions: Acumen imaging; series mostly up to 37.3 µM
From the text: The mammalian target of rapamycin (mTOR) is an intracellular serine/threonine kinase Aberrant regulation of mTOR signaling plays a causative role in a number of human diseases, including cancer, benign tumors such as lymphangioleiomyomatosis (LAM) and Tuberous Sclerosis Complex (TSC), and metabolic diseases such as diabetes and obesity. This project aims to identify inhibitors of ribosomal protein S6 (rpS6) phosphorylation. The phosphorylation of rpS6 is a key event downstream of mTOR activation. The assay uses a phospho-specific antibody of phospho-rpS6 to detect inhibitors of mTOR activation. Mutations in the Tsc1 and Tsc2 genes are the underlying genetic lesions responsible for TSC, causing constitutive activation of the mTORC1 pathway and leading to profound effects on cell metabolism. Aberrant metabolism in cancer has recently received significant attention as a target to develop therapeutic agents in the treatment of cancer.1 As Tsc2-/- cells have lost the ability to respond to energy and growth factor deprivation, these cells are unable to properly down regulate cellular biosynthetic processes in response to metabolic stress, and are thus extremely sensitive to glucose deprivation-induced death.2 A central goal of this project is to explore the unique cell survival and metabolic properties of cells with Tsc1 or Tsc2 by screening for compounds that selectively target the Tsc2-/- MEFs by screening both Tsc2-/- and WT MEF cell lines. We hope to better understand these aspects of TSC physiology in order to exploit them for therapeutic benefit.
NIH Molecular Libraries Probe Production Centers Network [MLPCN]
NIH Chemical Genomics Center [NCGC]
Assay Submitter (PI): Blenis, John; Harvard University
For quantitative high throughput analysis of mTORC1 signaling, we developed a cell-based assay for immuno-fluorescence based detection of rpS6 phosphorylation on the Acumen Explorer that will be used a platform for the primary small molecule screen. Mouse embryonic fibroblasts (MEFs) are cultured in 1536-well plates using DMEM + 10% FBS. Twenty-four hrs after plating, test compounds (solubilized in DMSO) are delivered and incubated with the cells for 24 hrs at 37 degree Celsius. Following the incubation, media with compound is aspirated and the cells are fixed in 4% paraformaldehyde (PFA) containing PBS + 0.2% TX-100. Next, PFA is aspirated, cells are washed two times with PBS plus 0.2% TX-100 and the cells are blocked for 1 hr at room temperature (blocking buffer: LiCOR Blocking Buffer plus 0.2% TX-100). This is followed by aspiration and staining with Alexa-488 conjugated-phospho-rpS6 Ser235/236 antibody for 2 hours at room temperature (Cell Signaling Technology # 4803, 1:50 dilution in blocking buffer). Cells are washed two times with PBS plus 0.2% TX-100, and stained with 10 uM propidium iodide (PI) for 20-25 minutes for cell number measurement (1:500 dilution of Hoescht staining is also added for IN Cell imaging). The plates are scanned on the Acumen Explorer laser scanning instrument (TTP Labtech) using the 488nm laser for simultaneous excitation of the Alexa-488 and PI. […] Fluorescence emission from the PI stain is selected using a 575-640 nm band pass filter. The normalized phospho-S6 staining is calculated as the ratio of the integrated Alexa 488 intensity divided by the integrated PI intensity for the single concentration rapamycin control (7.5 nM) and DMSO columns. […] Inhibition of the pathway is defined based on the normalized phospho-S6 intensity in rapamycin treated cells. Active cells are defined as those with a normalized phospho-S6 staining above this threshold, and each treatment is reported as the % positive cells in the well, where thresholds are defined by selecting wells with the highest and lowest signal and differentiating between the % non-active and % active populations. In addition to the pathway specific phospho-S6 endpoint, the number of PI stained cells from the Acumen is recorded as a measure of cell viability. […]
Potency is the fitted concentration of half-maximal effect.

Potency, active:
CCS(=O)(=O)c1ncc(Cl)c(C(=O)N(Cc2ccccc2)Cc2ccco2)n1 3.29 µM
CCN(c1ccccc1)S(=O)(=O)c1cc(C(=O)Nc2ccc(Br)cc2)ccc1F 13.1 µM
CCOC(=O)Cn1c(=O)c2c(nc(N3CCOCC3)n2Cc2ccccc2)n(C)c1=O 4.14 µM
Cc1cccc(NC(=O)c2nc(S(C)(=O)=O)ncc2Cl)c1 1.65 µM
CC1C(=O)N2CCCc3cc(S(=O)(=O)Nc4ccc(Br)cc4F)cc1c32 (stereo not given) 2.07 µM
CC(C)(C)c1ccc(C(=O)Nc2nnc3n2CCS3)cc1 8.26 µM
CCN(CC)CCn1c(=N)n(CCOc2ccccc2Cl)c2ccccc21 9.27 µM
CCCS(=O)(=O)c1ncc(Cl)c(C(=O)N2CCN(c3ccc(OC)cc3)CC2)n1 2.93 µM
CCN(CC)CCn1c(=N)n(CC(O)COc2ccccc2C)c2ccccc21 (stereo not given) 11.7 µM

Potency, inactive:
CC(C)c1ccc(C2Sc3ccccc3NC3=C2C(=O)c2ccccc23)cc1 (stereo not given)
COc1cc(NC(=O)c2cccc3c2C(=O)N(C2CCCCC2)C3)cc(OC)c1OC
COc1ccc(-c2[nH]nc3nc(-c4cc(OC)c(OC)c(OC)c4)cc(C(=O)O)c23)cc1
CC1C(=O)Nc2ccc(S(=O)(=O)Nc3ccccc3Br)cc2NC1=O (stereo not given)
Cc1ccc(-c2noc(CCC(=O)N(C)c3ccccc3F)n2)cc1
CN(Cc1ccccc1)C(=O)CSc1c2c(nc3ccc(Cl)cc13)CCCC2
CCOc1ccc(NC(=O)N(Cc2c[nH]c3ccccc23)C2CCCCCC2)cc1
NC(N)=NC(=O)c1nc(Cl)c(N)nc1N
CCc1nn(CC(=O)NCc2ccccc2Cl)c(=O)c2cccn12
Cc1ccc(S(=O)(=O)c2nnn3c2nc(NC2CCCCC2)c2sccc23)cc1C
C=C(C)CSc1nc(-c2ccccc2)cc(-c2ccc(OC)cc2)c1C#N
O=S(=O)(c1cccc2cnccc12)N1CCCNCC1
CN(C)c1ccc(Nc2nc3ccccc3n3nnnc23)cc1
COc1ccc(OC)c(NC(=O)c2nnn(CC(=O)Nc3ccc(C(C)C)cc3)c2N)c1
COc1ccc(C(=O)N2CCN(C(=O)COc3ccc(Br)cc3)CC2)cc1OC
O=S(=O)(NCC(c1ccco1)N1CCN(c2ccc(F)cc2)CC1)c1ccccc1 (stereo not given)
COc1ccc(-c2ccc(CCC(=O)O)n2-c2ccccc2O)cc1
c1ccc(N2CCN(c3ncnc4[nH]ncc34)CC2)cc1
COc1ccc(C2CC(=O)c3c([nH]c(C(=O)OC4CCCCCC4)c3C)C2)cc1OC (stereo not given)
CC(C)Oc1ccc(CNC(=O)c2ccc3nc(SCc4ccc(F)cc4)n(C)c3c2)cc1
COc1ccc(-c2n[nH]c3c2C(c2ccc(O)cc2)N(c2ccc(Br)cc2)C3=O)cc1 (stereo not given)
Cc1ccc(NC(=O)CSc2nc(-c3ccco3)cc(C(F)(F)F)n2)cc1C
COC(=O)c1cc2sc(C)cc2n1Cc1ccccc1
O=C(COc1ccc(F)cc1)Nc1ccc(Cl)c(-c2nc3ccccc3[nH]2)c1
COc1ccccc1CNC(=O)CCCn1c(=O)c2cccn2c2ccccc21
CCC(=O)C1=C(c2ccc(F)cc2)N(C(=O)CC)n2cnnc2S1
COc1ccc(C)cc1NC(=O)CSc1ccc(-c2ccccn2)nn1
Cc1cccc(OCc2ccc(-c3nc(C#N)c(NCCN(C)C)o3)o2)c1
CCC1CN(C(=O)NCc2ccc(F)cc2)c2cc(C)ccc2O1 (stereo not given)
COc1cc(Cl)c(C)cc1NC(=O)C1CCN(c2nc3ccccc3n3cccc23)CC1
Cc1ccc([C@H]2Nc3ccc(S(=O)(=O)Nc4cccc(Cl)c4C)cc3[C@H]3C=CC[C@H]32)cc1
